Results reported in PubChem BioAssay AID1159580 (chemical genetic matrix, 2015).
The whole screen tested about 5,500 compounds, of which about 2,000 (36%) were called active. Roughly 18% stayed inconclusive and do not appear here. The list shows a part of the results. A number with no mark means an inactive call. Rule as the data show it: active = normalized growth mostly below about 0.91 (no sharp cut-off); inconclusive = no clear call, values can overlap the other calls; inactive = mostly above about 0.92.

Assay: chemical genetic growth profiling, strain panel (AID 1159580);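 also: tested at 20 µM; growth read once vehicle control cultures reached saturation at 30 °C; 1 = growth at the plate median or of vehicle wells; lower values mean less growth of the strain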
Conditions: S. cerevisiae deletion strains, growth OD

Question: For C[C@@H]1O[C@@H](OC[C@H]2OC(Oc3c(-c4ccc(O)c(O)c4)oc4cc(O)cc(O)c4c3=O)[C@H](O)[C@@H](O)[C@@H]2O)[C@H](O)[C@H](O)[C@H]1O (stereo partly drawn), which normalized growth (locus YJL187C, strain SWE1, active compounds read low) is on record?
Answer: The normalized growth was 0.999.

Question: What about the normalized growth (locus YJR043C, strain POL32, active compounds read low) of the same molecule?
Answer: The normalized growth was 1.

Question: What about the normalized growth (locus YJR066W, strain TOR1, active compounds read low) of the same molecule?
Answer: Its normalized growth is 1.

Question: And the normalized growth (locus YJR075W, strain HOC1, active compounds read low)?
Answer: The normalized growth was 1.02.

Question: And the normalized growth (locus YKL009W, strain mrt4, active compounds read low)?
Answer: Its normalized growth is 1.11.

Question: What about the normalized growth (locus YKL068W, active compounds read low) of the same molecule?
Answer: The normalized growth was 0.982.

Question: And the normalized growth (locus YKL085W, strain MDH1 (second series), active compounds read low)?
Answer: The normalized growth was 0.992.

Question: What about the normalized growth (locus YKL085W, strain MDH1, active compounds read low) of the same molecule?
Answer: The normalized growth was 0.992.

Question: What about the normalized growth (locus YKL160W, strain elf1, active compounds read low) of the same molecule?
Answer: Its normalized growth is 0.976.

Question: And the normalized growth (locus YKR001C, strain vps1, active compounds read low)?
Answer: Its normalized growth is 1.01.

Question: What about the normalized growth (locus YKR026C, strain gcn3, active compounds read low) of the same molecule?
Answer: Its normalized growth is 1.

Question: And the normalized growth (locus YKR091W, strain srl3, active compounds read low)?
Answer: The normalized growth was 0.996.

Question: What about the normalized growth (locus YLL001W, strain dnm1, active compounds read low) of the same molecule?
Answer: Its normalized growth is 0.942.

Question: What about the normalized growth (locus YLL026W, active compounds read low) of the same molecule?
Answer: Its normalized growth is 0.997.

Question: And the normalized growth (locus YLL041C, strain sdh2, active compounds read low)?
Answer: Its normalized growth is 0.995.

Question: And the normalized growth (locus YLR027C, strain aat2, active compounds read low)?
Answer: Its normalized growth is 1.01.

Question: What about the normalized growth (locus YLR039C, strain RIC1, active compounds read low) of the same molecule?
Answer: Its normalized growth is 0.979.

Question: What about the normalized growth (locus YLR058C, strain SHM2, active compounds read low) of the same molecule?
Answer: The normalized growth was 1.03.

Question: What about the normalized growth (locus YLR102C, strain apc9, active compounds read low) of the same molecule?
Answer: The normalized growth was 1.

Question: What about the normalized growth (locus YLR113W, strain HOG1, active compounds read low) of the same molecule?
Answer: The normalized growth was 1.03.

Question: What about the normalized growth (locus YLR221C, strain rsa3, active compounds read low) of the same molecule?
Answer: The normalized growth was 1.06.

Question: What about the normalized growth (locus YLR258W, strain gsy2, active compounds read low) of the same molecule?
Answer: The normalized growth was 1.02.

Question: And the normalized growth (locus YLR262C, strain YPT6 (second series), active compounds read low)?
Answer: Its normalized growth is 1.03.

Question: And the normalized growth (locus YLR262C, strain YPT6, active compounds read low)?
Answer: The normalized growth was 0.99.

Question: What about the normalized growth (locus YLR268W, strain sec22, active compounds read low) of the same molecule?
Answer: The normalized growth was 0.977.

Question: What about the normalized growth (locus YLR320W, strain mms22, active compounds read low) of the same molecule?
Answer: Its normalized growth is 1.08.

Question: What about the normalized growth (locus YLR330W, strain CHS5, active compounds read low) of the same molecule?
Answer: The normalized growth was 0.999.

Question: What about the normalized growth (locus YLR342W, strain FKS1 (second series), active compounds read low) of the same molecule?
Answer: The normalized growth was 1.

Question: And the normalized growth (locus YLR342W, strain FKS1, active compounds read low)?
Answer: The normalized growth was 1.01.

Question: And the normalized growth (locus YLR357W, strain rsc2, active compounds read low)?
Answer: The normalized growth was 0.955.

Question: What about the normalized growth (locus YLR370C, strain arc18, active compounds read low) of the same molecule?
Answer: The normalized growth was 1.01.

Question: And the normalized growth (locus YLR371W, strain rom2, active compounds read low)?
Answer: Its normalized growth is 0.995.

Question: And the normalized growth (locus YLR384C, strain iki3, active compounds read low)?
Answer: The normalized growth was 0.993.

Question: What about the normalized growth (locus YLR418C, strain cdc73, active compounds read low) of the same molecule?
Answer: The normalized growth was 1.03.

Question: What about the normalized growth (locus YML016C, strain PPZ1, active compounds read low) of the same molecule?
Answer: The normalized growth was 1.01.

Question: And the normalized growth (locus YML032C, strain rad52, active compounds read low)?
Answer: The normalized growth was 1.03.

Question: And the normalized growth (locus YML120C, strain ndi1, active compounds read low)?
Answer: Its normalized growth is 0.972.

Question: What about the normalized growth (locus YML124C, strain tub3, active compounds read low) of the same molecule?
Answer: The normalized growth was 0.993.

Question: And the normalized growth (locus YMR058W, strain fet3, active compounds read low)?
Answer: Its normalized growth is 0.881 (active).

Question: And the normalized growth (locus YMR078C, strain ctf18, active compounds read low)?
Answer: The normalized growth was 0.999.

Question: And the normalized growth (locus YMR125W, strain sto1, active compounds read low)?
Answer: The normalized growth was 0.965.

Question: What about the normalized growth (locus YMR129W, active compounds read low) of the same molecule?
Answer: The normalized growth was 1.01.

Question: What about the normalized growth (locus YMR205C, strain PFK2, active compounds read low) of the same molecule?
Answer: The normalized growth was 1.

Question: And the normalized growth (locus YMR223W, strain ubp8, active compounds read low)?
Answer: The normalized growth was 1.01.

Question: And the normalized growth (locus YMR231W, strain pep5, active compounds read low)?
Answer: The normalized growth was 1.

Question: What about the normalized growth (locus YMR307W, strain GAS1, active compounds read low) of the same molecule?
Answer: Its normalized growth is 1.03.

Question: What about the normalized growth (locus YNL067W, strain RPL9B, active compounds read low) of the same molecule?
Answer: Its normalized growth is 1.01.

Question: What about the normalized growth (locus YNL071W, strain lat1, active compounds read low) of the same molecule?
Answer: The normalized growth was 1.02.

Question: What about the normalized growth (locus YNL183C, strain NPR1, active compounds read low) of the same molecule?
Answer: The normalized growth was 0.999.

Question: And the normalized growth (locus YNL209W, strain ssb2, active compounds read low)?
Answer: Its normalized growth is 0.939.

Question: And the normalized growth (locus YNL233W, strain BNI4, active compounds read low)?
Answer: Its normalized growth is 1.02.

Question: And the normalized growth (locus YNL248C, strain rpa49, active compounds read low)?
Answer: The normalized growth was 1.01.

Question: What about the normalized growth (locus YNL250W, strain rad50, active compounds read low) of the same molecule?
Answer: Its normalized growth is 0.963.

Question: What about the normalized growth (locus YNL271C, strain bni1, active compounds read low) of the same molecule?
Answer: Its normalized growth is 0.987.

Question: What about the normalized growth (locus YNL298W, strain CLA4, active compounds read low) of the same molecule?
Answer: The normalized growth was 0.982.

Question: What about the normalized growth (locus YNL307C, strain MCK1, active compounds read low) of the same molecule?
Answer: Its normalized growth is 0.987.

Question: What about the normalized growth (locus YNL322C, strain KRE1 (second series), active compounds read low) of the same molecule?
Answer: Its normalized growth is 0.997.

Question: And the normalized growth (locus YNL322C, strain KRE1, active compounds read low)?
Answer: The normalized growth was 1.01.

Question: And the normalized growth (locus YNR049C, strain mso1, active compounds read low)?
Answer: Its normalized growth is 0.998.

Question: And the normalized growth (locus YNR052C, strain pop2, active compounds read low)?
Answer: The normalized growth was 1.01.

Question: What about the normalized growth (locus YOL006C, strain TOP1, active compounds read low) of the same molecule?
Answer: Its normalized growth is 1.03.

Question: What about the normalized growth (locus YOL012C, strain htz1) of the same molecule?
Answer: Its normalized growth is 0.939.

Question: What about the normalized growth (locus YOL147C, strain pex11, active compounds read low) of the same molecule?
Answer: The normalized growth was 1.

Question: What about the normalized growth (locus YOR001W, strain rrp6, active compounds read low) of the same molecule?
Answer: Its normalized growth is 1.03.

Question: And the normalized growth (locus YOR061W, strain CKA2, active compounds read low)?
Answer: Its normalized growth is 1.01.

Question: What about the normalized growth (locus YOR069W, strain VPS5, active compounds read low) of the same molecule?
Answer: The normalized growth was 0.994.

Question: And the normalized growth (locus YOR070C, strain gyp1, active compounds read low)?
Answer: The normalized growth was 0.999.

Question: And the normalized growth (locus YOR080W, strain dia2, active compounds read low)?
Answer: Its normalized growth is 1.01.

Question: What about the normalized growth (locus YOR083W, strain WHI5, active compounds read low) of the same molecule?
Answer: Its normalized growth is 0.97.

Question: What about the normalized growth (locus YOR106W, strain vam3, active compounds read low) of the same molecule?
Answer: The normalized growth was 0.877.

Question: And the normalized growth (locus YOR136W, strain idh2, active compounds read low)?
Answer: The normalized growth was 0.99.

Question: And the normalized growth (locus YOR144C, strain elg1, active compounds read low)?
Answer: The normalized growth was 1.01.

Question: And the normalized growth (locus YOR184W, strain ser1, active compounds read low)?
Answer: Its normalized growth is 1.

Question: What about the normalized growth (locus YOR231W, strain MKK1, active compounds read low) of the same molecule?
Answer: Its normalized growth is 1.05.

Question: What about the normalized growth (locus YOR265W, strain rbl2, active compounds read low) of the same molecule?
Answer: The normalized growth was 1.01.

Question: What about the normalized growth (locus YOR270C, strain vph1, active compounds read low) of the same molecule?
Answer: The normalized growth was 1.

Question: And the normalized growth (locus YOR290C, strain snf2, active compounds read low)?
Answer: The normalized growth was 0.959.

Question: What about the normalized growth (locus YOR316C, strain cot1, active compounds read low) of the same molecule?
Answer: The normalized growth was 0.999.

Question: What about the normalized growth (locus YPL051W, strain arl3, active compounds read low) of the same molecule?
Answer: The normalized growth was 0.971.

Question: What about the normalized growth (locus YPL078C, strain atp4, active compounds read low) of the same molecule?
Answer: Its normalized growth is 0.941.

Question: What about the normalized growth (locus YPL106C, strain sse1, active compounds read low) of the same molecule?
Answer: The normalized growth was 0.999.

Question: And the normalized growth (locus YPL240C, strain hsp82, active compounds read low)?
Answer: Its normalized growth is 1.

Question: What about the normalized growth (locus YPL256C, strain CLN2, active compounds read low) of the same molecule?
Answer: The normalized growth was 1.09.

Question: And the normalized growth (locus YPR119W, strain clb2, active compounds read low)?
Answer: Its normalized growth is 1.

Question: And the normalized growth (locus YPR141C, strain kar3, active compounds read low)?
Answer: The normalized growth was 0.994.

Question: And the normalized growth (locus YPR163C, strain tif3, active compounds read low)?
Answer: Its normalized growth is 0.998.

Question: What about the normalized growth (locus YPR167C, strain met16, active compounds read low) of the same molecule?
Answer: Its normalized growth is 0.991.

Question: And the normalized growth (strain wtn01, active compounds read low)?
Answer: The normalized growth was 0.975.
